Screens (PubChem BioAssay)
Shown is part of a subset that was picked to be rich in hits.
IDE exosite inh: exo-site inhibitors of human IDE, primary screen, biochemical, fluorescence anisotropy, probe displacement; Insulin-degrading enzyme (Homo sapiens), P14735; purified IDE, FL-6b probe fluorescence polarization; active compounds read low; z-score at 20 µM; 17,000 compounds, 6.3% hits; AID 1259349, 2017;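 active = z-score of -3 or lower, meaning strong loss of probe binding signal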;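 note: His-tagged human IDE residues 42-1019 made in E. coli with 30 nM FL-6b probe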
* marks the source's active call; other numbers are inactive results; ! = not active in a repeat.

What do the screens show for `Cc1ccc(-c2ccc([C@H]3[C@H](CO)N4CCCCN(C(=O)c5ccncc5)C[C@@H]34)cc2)cc1`?
IDE exosite inh: -0.74

What do the screens show for `OC[C@H]1[C@H](c2ccc(C#Cc3ccccc3F)cc2)[C@@H]2CN(CC3CCOCC3)CCCCN12`?
IDE exosite inh: 0.24

How did CN1CCN(C(=O)C[C@H]2CC[C@@H]3[C@H](COC[C@H](O)CN3C(=O)Nc3ccc4c(c3)OCO4)O2)CC1 do in these assays?
IDE exosite inh: 0.55

Results for COc1ccc(-c2ccc([C@H]3[C@@H](CO)N4C(=O)CN(C(=O)c5cccnc5)C[C@@H]34)cc2)cc1 ?
IDE exosite inh: 2.7

How did O=C(CC1CC1)N1CC2(C1)[C@H](c1ccccc1)[C@H](CO)N2Cc1ccccn1 do in these assays?
IDE exosite inh: -1.2

What do the screens show for `C[C@@H]1CCCCO[C@H](CN(C)S(C)(=O)=O)[C@@H](C)CN([C@@H](C)CO)C(=O)c2cc(NC(=O)NC3CCCCC3)ccc2O1`?
IDE exosite inh: 0.059

How did O=C(Nc1cc(F)ccc1F)N1CCCCN2[C@H](C1)[C@@H](c1ccc(-c3ccccc3)cc1)[C@@H]2CO do in these assays?
IDE exosite inh: 4.8

Results for CCC(=O)N1CC(=O)N2[C@@H](CO)[C@@H](c3ccc(-c4ccc(C#N)cc4)cc3)[C@@H]2C1 ?
IDE exosite inh: -0.38

What do the screens show for `COc1ccccc1-c1ccc2c(c1)[C@H]1[C@H](CCN1C(=O)CN1CCOCC1)[C@H](CO)N2C`?
IDE exosite inh: -3.3*

Results for CCCC#Cc1ccc([C@H]2[C@H]3CN(S(=O)(=O)CC)CCCCN3[C@H]2CO)cc1 ?
IDE exosite inh: 2.3

How did COCC(=O)N1CCCCN2[C@H](CO)[C@@H](c3ccc(C#Cc4cccnc4)cc3)[C@@H]2C1 do in these assays?
IDE exosite inh: 0.082

How did Cn1cnc(S(=O)(=O)N2CCCCN3[C@H](C2)[C@H](c2ccc(C4=CCCCC4)cc2)[C@@H]3CO)c1 do in these assays?
IDE exosite inh: 0.24

Results for O=C(c1ccc2c(c1)OCO2)N1CC(=O)N2[C@H](C1)[C@@H](c1ccc(C#CC3CCCC3)cc1)[C@@H]2CO ?
IDE exosite inh: 1.5

What do the screens show for `COc1ccc(-c2ccc([C@@H]3[C@@H](CO)N4C(=O)CN(C(=O)c5cccnc5)C[C@H]34)cc2)cc1`?
IDE exosite inh: 0.58

What do the screens show for `Cc1cccc(-c2ccc([C@@H]3[C@H](CO)N4CCCCN(S(=O)(=O)c5ccccc5F)C[C@@H]34)cc2)c1`?
IDE exosite inh: -22*

How did O=C(NC1CCCC1)N1CCCCN2[C@H](CO)[C@@H](c3ccc(-c4ccccc4)cc3)[C@H]2C1 do in these assays?
IDE exosite inh: 1.8

What do the screens show for `CN(C)CC#Cc1ccc([C@@H]2[C@@H](CO)N3C(=O)CN(C(=O)c4cccc(F)c4)C[C@@H]23)cc1`?
IDE exosite inh: 0.49

How did CCC(=O)N1[C@H](CNC(=O)COC)[C@@H](c2ccc(-c3ccccc3)cc2)[C@@H]1CO do in these assays?
IDE exosite inh: -3.5*

Results for CC[C@@H]1C/C=C\C[C@H](C(C)C)NC(=O)CCC(=O)N1 ?
IDE exosite inh: -1.1

Results for OC[C@@H]1[C@H](c2ccc(-c3ccc(F)cc3)cc2)[C@H]2CN(Cc3cccnc3)CCCCN12 ?
IDE exosite inh: 1.2

How did CC(C)NC(=O)N1CCCCN2[C@H](CO)[C@H](c3ccc(Br)cc3)[C@@H]2C1 do in these assays?
IDE exosite inh: 2.4

What do the screens show for `CN(C)CC(=O)N1CC(=O)N2[C@H](CO)[C@@H](c3ccc(-c4ccc(C(=O)N(C)C)cc4)cc3)[C@H]2C1`?
IDE exosite inh: 0.045

How did COc1ccc(-c2ccccc2[C@@H]2[C@@H](CO)N(C(=O)NC(C)C)[C@H]2C#N)cc1 do in these assays?
IDE exosite inh: 0.46

Results for COc1ccc(-c2ccc([C@@H]3[C@@H](C#N)N(C(=O)NC(C)C)[C@H]3CO)cc2)cc1 ?
IDE exosite inh: 0.76

What do the screens show for `Fc1cccc(-c2ccc(C3[C@H]4CNC[C@@H]3N4Cc3ccccc3F)cc2)c1` (some centres not stated)?
IDE exosite inh: 2.5

What do the screens show for `O=C1CN(Cc2ccccc2)C[C@@H]2[C@H](c3ccc(-c4ccccc4F)cc3)[C@H](CO)N12`?
IDE exosite inh: 0.25

Results for CNC[C@H]1OCCCC[C@@H](C)Oc2ccc(NC(=O)Nc3ccc(OC)cc3)cc2C(=O)N([C@H](C)CO)C[C@H]1C ?
IDE exosite inh: 2.6

Results for O=C(C[C@H]1C[C@@H]2c3cc(NC(=O)C4CCOCC4)ccc3O[C@@H]2[C@@H](CO)O1)NCc1cccnc1 ?
IDE exosite inh: 0

How did O=C(c1ccc(F)cc1)N1C[C@@H]2N[C@H](C1)C2c1ccc(-c2ccccc2F)cc1 (some centres not stated) do in these assays?
IDE exosite inh: -4.1*!

Results for N#C[C@@H]1[C@@H](c2ccc(C3=CCCCC3)cc2)[C@H](CO)N1S(=O)(=O)c1ccccc1 ?
IDE exosite inh: 0.44

What do the screens show for `C[C@@H]1CCCCO[C@H](CN(C)C(=O)CCCN(C)C)[C@H](C)CN([C@@H](C)CO)C(=O)c2cc(NC(=O)Nc3ccc4c(c3)OCO4)ccc2O1`?
IDE exosite inh: 0.74

Results for O=C(c1ccccn1)N1CC(=O)N2[C@H](CO)[C@@H](c3ccc(C#CCc4ccccc4)cc3)[C@@H]2C1 ?
IDE exosite inh: -0.0049

How did N#C[C@@H]1[C@@H](c2ccc(C#Cc3ccccc3F)cc2)[C@H](CO)N1C(=O)C1CCCCC1 do in these assays?
IDE exosite inh: 1.4

Results for CC=Cc1ccc2n(c1=O)C[C@@H]1[C@@H](CO)[C@H](C(=O)N3CCOCC3)N(Cc3ccccc3)[C@H]21 (mixture of isomers) ?
IDE exosite inh: 0.67

Results for COc1ccc2c3c([nH]c2c1)[C@H](CO)N(S(C)(=O)=O)CC31CN(C(=O)Cc2cccnc2)C1 ?
IDE exosite inh: 0.26

How did COc1cccc(-c2ccc([C@@H]3[C@H](CO)N4CCCCN(S(=O)(=O)c5cccs5)C[C@@H]34)cc2)c1 do in these assays?
IDE exosite inh: -6*

How did FC(F)(F)c1cccc(CN2[C@@H]3CNC[C@H]2[C@@H]3c2ccc(-c3cccnc3)cc2)c1 do in these assays?
IDE exosite inh: -0.87

How did Cc1ccccc1-c1ccc(C2[C@H]3CNC[C@@H]2N3S(=O)(=O)c2ccccc2C)cc1 (some centres not stated) do in these assays?
IDE exosite inh: -0.51

What do the screens show for `CCCN1C[C@@H](C)[C@H](OC)CN(C)C(=O)c2cc(NS(=O)(=O)c3ccccc3)ccc2OC[C@H]1C`?
IDE exosite inh: 0.96

What do the screens show for `COc1ccc(C#Cc2ccc([C@@H]3[C@H]4CN(C(=O)Nc5ccccc5F)CCCCN4[C@H]3CO)cc2)cc1`?
IDE exosite inh: 0.86

Results for O=C(c1cccc(F)c1)N1CC(=O)N2[C@H](C1)[C@H](c1ccc(C#Cc3ccc(F)cc3)cc1)[C@@H]2CO ?
IDE exosite inh: 1.5

What do the screens show for `COc1ccccc1-c1ccc([C@@H]2[C@@H](C#N)N(C(=O)c3cccnc3)[C@@H]2CO)cc1`?
IDE exosite inh: -34*

How did CCCC#Cc1ccc([C@H]2[C@H]3CN(C(=O)c4ccc5c(c4)OCO5)CCCCN3[C@H]2CO)cc1 do in these assays?
IDE exosite inh: 2

How did COc1ccc(C#Cc2ccc([C@H]3[C@H]4CN(C(=O)Nc5ccccc5)CCCCN4[C@H]3CO)cc2)cc1 do in these assays?
IDE exosite inh: 1.3

Results for CCC(=O)N1CC(=O)N2[C@H](CO)[C@@H](c3ccc(-c4cccnc4)cc3)[C@H]2C1 ?
IDE exosite inh: 2.1

What do the screens show for `O=C1CN(S(=O)(=O)Cc2ccccc2)C[C@H]2[C@@H](c3ccc(C#Cc4cccnc4)cc3)[C@@H](CO)N12`?
IDE exosite inh: -5.8*
